# High-throughput results deposited in PubChem BioAssay by National Center for Advancing Translational Sciences (NCATS).
# In the library only some 12% were active in any assay of this set; here they are far more common.
# L3MBTL1 block = qHTS Assay for the Inhibitors of L3MBTL1; AlphaScreen L3MBTL1–H3K9me1 peptide binding; Potency, µM (highest dose often 57.1 µM), for inactives: top-dose activity, negative = inhibition, most hits filed as inhibitors; 0.66% of 230,000 active; AID 485360, 2010; note: % is set by controls: 0 for no effect and ±100 for the full control effect; nearly all actives have a fitted effect of over 60% in size
#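 AlphaScreen assay: L3MBTL1 (50 nM final) was preincubated 30 min at room temperature with biotinylated H3(1-15)K9me1 peptide (75 nM final), then 30 min with library compounds; streptavidin donor and nickel chelate acceptor beads (10 ug/mL final) added, 30 min dark.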
# G9a block = qHTS Assay for Inhibitors of Histone Lysine Methyltransferase G9a; Potency, µM (series often up to 102 µM), for the others: top-dose activity, negative = inhibition, hits mostly inhibitors; G9a H3K9 monomethylation, AlphaScreen, 2 h; 8.8% of 350,000 active; Histone-lysine N-methyltransferase EHMT2 (Homo sapiens), Q96KQ7; note: % is set by controls: 0 for no effect and ±100 for the full control effect; nearly all actives have a fitted effect of over 75% in size
#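 G9a (20 nM) preincubated 15 min RT with compounds, then 500 nM biotinylated H3K9 peptide and 20 uM SAM added; 2 h RT reaction. Monomethyl-H3K9 product detected by AlphaScreen with anti-H3K9me1 antibody, streptavidin donor and anti-rabbit IgG acceptor beads.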
# HP1b chromo inh = HTS for Inhibitors of HP1-beta Chromodomain Interactions with Methylated Histone Tails; Chromobox protein homolog 1 (Homo sapiens), P83916; AlphaScreen HP1-beta / biotin-H3K9me3 peptide binding; Potency, µM (top dose mostly 114 µM), without a hit: at the highest dose activity change, negative = inhibition, actives largely listed as inhibitors; 0.56% of 390,000 active; note: nearly all actives have a fitted effect of over 70% in size
#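 Compound inhibition of the preformed complex between 50 nM HP1-beta and 50 nM biotinylated H3K9me3 peptide was read by AlphaScreen. Buffer was PBS pH 7.4 with 0.01% Tween-20. Incubations ran 30 min at room temperature, with 10 ug/mL donor/acceptor beads.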
# Sfp PPTase inh = qHTS Assay for Inhibitors of Bacillus subtilis Sfp phosphopantetheinyl transferase (PPTase). Biochemical Sfp PPTase activity, qHTS. Potency, µM, for the others: largest response in the series, negative = inhibition, actives largely listed as inhibitors. 3.5% of 310,000 active;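 note: the enzyme is Sfp with the accession as filed and its product quenches rhodamine fluorescence; 0% = enzyme reaction without inhibitor and -100% = no enzyme wells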
#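 Step 1, compound plus 15 nM Sfp-PPTase, 15 min, room temperature. Step 2, add rhodamine-CoA (5 uM) and BHQ-2-YbbR (12.5 uM). Step 3, read 525/598 nm fluorescence at 0 and 30 min.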
# BAZ2B block = qHTS Assay for Inhibitors of BAZ2B; 4.4% of 360,000 active; Potency, µM (series often up to 114 µM), inactives show at the top dose activity change, negative = inhibition, usual class: inhibitors; AlphaScreen BAZ2B-H3K14Ac peptide displacement; AID 504333, 2011; note: % is set by controls: 0 for no effect and ±100 for the full control effect; nearly all actives have a fitted effect of over 60% in size
# Target sequence (Q9UIF8 whole entry, looked up): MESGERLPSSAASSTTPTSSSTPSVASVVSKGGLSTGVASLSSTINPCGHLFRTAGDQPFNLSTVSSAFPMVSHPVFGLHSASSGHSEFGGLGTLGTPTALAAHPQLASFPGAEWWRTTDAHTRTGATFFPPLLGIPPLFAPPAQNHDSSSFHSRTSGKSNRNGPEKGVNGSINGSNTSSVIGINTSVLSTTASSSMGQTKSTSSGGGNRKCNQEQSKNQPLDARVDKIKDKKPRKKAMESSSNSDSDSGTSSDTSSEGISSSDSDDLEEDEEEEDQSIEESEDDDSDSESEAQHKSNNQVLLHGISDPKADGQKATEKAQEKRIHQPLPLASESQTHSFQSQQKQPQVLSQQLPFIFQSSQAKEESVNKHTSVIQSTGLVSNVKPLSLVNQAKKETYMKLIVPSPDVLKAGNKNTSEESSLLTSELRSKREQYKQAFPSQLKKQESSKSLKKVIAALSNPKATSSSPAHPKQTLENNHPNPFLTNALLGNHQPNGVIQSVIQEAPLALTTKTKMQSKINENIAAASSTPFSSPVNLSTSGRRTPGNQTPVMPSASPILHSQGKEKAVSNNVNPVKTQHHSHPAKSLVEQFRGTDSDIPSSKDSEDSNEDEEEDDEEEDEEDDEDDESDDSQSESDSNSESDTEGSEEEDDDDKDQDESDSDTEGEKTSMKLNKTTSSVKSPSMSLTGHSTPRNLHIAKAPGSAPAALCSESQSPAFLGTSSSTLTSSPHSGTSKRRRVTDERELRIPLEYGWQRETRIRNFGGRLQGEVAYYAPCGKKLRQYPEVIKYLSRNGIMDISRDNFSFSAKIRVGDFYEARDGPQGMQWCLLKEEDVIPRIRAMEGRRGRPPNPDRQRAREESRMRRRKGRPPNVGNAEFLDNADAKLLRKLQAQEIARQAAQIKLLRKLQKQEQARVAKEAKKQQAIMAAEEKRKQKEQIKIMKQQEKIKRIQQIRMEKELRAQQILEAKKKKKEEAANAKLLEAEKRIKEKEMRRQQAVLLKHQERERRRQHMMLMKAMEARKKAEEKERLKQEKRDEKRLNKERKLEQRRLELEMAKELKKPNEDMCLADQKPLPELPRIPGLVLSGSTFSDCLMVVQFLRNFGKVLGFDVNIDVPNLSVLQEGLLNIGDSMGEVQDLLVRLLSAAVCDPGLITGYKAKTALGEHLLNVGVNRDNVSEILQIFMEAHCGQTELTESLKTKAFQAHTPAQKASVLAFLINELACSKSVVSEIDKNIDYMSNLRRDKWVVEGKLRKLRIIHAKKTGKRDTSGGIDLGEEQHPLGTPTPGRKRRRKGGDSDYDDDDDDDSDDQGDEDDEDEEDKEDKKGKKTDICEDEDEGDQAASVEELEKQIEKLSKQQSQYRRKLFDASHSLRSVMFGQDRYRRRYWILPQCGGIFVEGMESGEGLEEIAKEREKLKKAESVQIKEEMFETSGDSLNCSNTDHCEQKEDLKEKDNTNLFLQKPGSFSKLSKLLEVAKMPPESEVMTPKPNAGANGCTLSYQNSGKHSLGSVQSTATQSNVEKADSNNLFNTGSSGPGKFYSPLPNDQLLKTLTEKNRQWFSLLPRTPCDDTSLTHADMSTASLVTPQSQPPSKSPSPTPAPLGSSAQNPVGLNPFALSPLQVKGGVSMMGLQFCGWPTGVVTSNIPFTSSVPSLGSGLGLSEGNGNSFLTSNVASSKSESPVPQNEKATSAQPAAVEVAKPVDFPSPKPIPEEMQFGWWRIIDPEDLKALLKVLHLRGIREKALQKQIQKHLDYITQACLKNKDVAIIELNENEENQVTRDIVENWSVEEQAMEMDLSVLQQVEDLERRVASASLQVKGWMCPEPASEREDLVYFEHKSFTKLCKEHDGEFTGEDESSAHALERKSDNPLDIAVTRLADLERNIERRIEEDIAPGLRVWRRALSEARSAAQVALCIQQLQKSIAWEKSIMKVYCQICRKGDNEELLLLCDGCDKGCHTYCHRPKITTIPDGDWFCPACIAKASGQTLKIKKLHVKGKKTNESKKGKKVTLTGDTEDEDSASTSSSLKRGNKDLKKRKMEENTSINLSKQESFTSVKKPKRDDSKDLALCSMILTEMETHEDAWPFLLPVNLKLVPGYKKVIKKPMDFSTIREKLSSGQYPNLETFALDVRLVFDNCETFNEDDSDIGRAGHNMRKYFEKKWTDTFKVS
#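 Complex of BAZ2B and biotin-H3K14Ac (50 nM apiece) forms over 30 min at RT, then faces library compounds up to 110 uM for another 30 min; AlphaScreen beads added, 20 min dark incubation, luminescence read.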
# JMJD2A Tudor inh = qHTS Assay for Inhibitors of JMJD2A-Tudor Domain; AID 504339, 2011; 4.4% of 390,000 active; AlphaScreen JMJD2A-Tudor / H3K4me3 peptide binding; Lysine-specific demethylase 4A (Homo sapiens), O75164; Potency, µM (series often up to 114 µM), without a hit: at the top dose activity change, negative = inhibition, usual class: inhibitors; note: % is set by controls: 0 for no effect and ±100 for the full control effect; nearly all actives have a fitted effect of over 50% in size
# Active calls of the source: *; ? = inconclusive; . = no result given; [ ] = dose if it differs, or a comment. Calls come from the whole dose curve; as a rule, active = well fitted curve in the direction sought with a large enough effect; inconclusive = small, poorly fitted or top-dose-only effect, or another doubt; inactive = no such curve, though single readings can be large; an effect the other way counts as inactive or inconclusive. Potency is the fitted concentration of half-maximal effect.
SMILES,L3MBTL1 block,G9a block,HP1b chromo inh,Sfp PPTase inh,BAZ2B block,JMJD2A Tudor inh
O=C(Nc1ccc(Cl)cc1)C1CCN(S(=O)(=O)c2ccc(Br)s2)CC1,.,0%[59 µM],31%,.,1%,-2%
CC(C)(C)C1CCC(N2CCN(c3ccccc3)CC2)CC1 (stereo unspecified),-10%,.,9%,0%,-38%,-20%
COc1ccc(C(C)=O)cc1COC(=O)CSCC(=O)Nc1ccc(C)cc1,3%,1%[0.501 µM],26%,.,79µM*,-8%
CCOC(=O)c1ccccc1NC(=O)N1CCC(N2CCN(Cc3ccccc3)C(=O)C2=O)CC1,.,3%[59 µM],60%,.,1%,-9%
Cc1ccc(/C=C2\CC(C)CC3=C2NC(=S)NC3c2ccc(C)cc2)cc1 (stereo unspecified),.,?,-18%,?,-30%,?
CCCN1CCN(C(=O)c2ccc(F)c(S(=O)(=O)N3CCOCC3)c2)CC1,3%,23%[12.7 µM],26%,.,6%,-15%
C/C(=N\Nc1ncc(Cl)cc1Cl)c1ccc(N2CCOCC2)cc1,-13%,56µM*,21%,25µM*,50µM*,-1%
Brc1ccc(-c2cn3nc4c(nc3n2)CCCC4)cc1,.,?,70%,?,10%,-7%[11.4 µM]
CN1CCN(c2ccc(NC(=S)NC(=O)c3cccc4c(Br)cccc34)cc2)CC1,.,6.3µM*,8%,6%,?,-32%
CN(C)c1ccc(C(CNS(=O)(=O)c2ccc(F)c(F)c2)c2c[nH]c3ccccc23)cc1 (stereo unspecified),?,40µM*,32µM*,4%,22µM*,22µM*
COc1cc(C2C(C(=O)c3cccs3)=C(O)C(=O)N2c2cc(C)on2)ccc1O (stereo unspecified),2%,50µM*,18%,-11%,?,?
S=C(Nc1ccc2c(c1)OCCO2)Nc1ccc2c(c1)OCO2,-19%,50µM*,-1%,-13%,?,-29%
O=C(CN1CCN(c2ccccc2F)CC1)N1CCc2ccccc21,.,10%,0%,9%,-14%,-9%
Cc1ccccc1OCCn1c(C)nc2ccccc21,-2%,18%,35%,-16%,-28%,-8%
c1cn(-c2cc(-c3ccc4c(c3)OCO4)ncn2)cn1,.,-24%[0.501 µM],.,-1%,.,.
CSc1nnc(-c2sc3cc(C(F)(F)F)cnc3c2-c2cccnc2)n1C,.,50µM*,20%,25%,5%,-8%
COc1ccc(Nc2ccnc(Nc3ccc(OC)cc3)n2)cc1,-18%,?,?,-86%,45µM*,?
COc1cc(/C=C(\C#N)C(=O)Nc2ccccc2C(=O)O)cc(Cl)c1OC,32%,-46%,1%,6%,-13%,-20%
COc1ccc(NC(=O)c2ccccc2NS(=O)(=O)c2ccc(C)cc2)c([N+](=O)[O-])c1,-9%,3.2µM*,-30%,10%,?,?
CCN(CC)c1ccc(/C=N/NC(=O)Cc2nnc(NC(=O)Nc3ccccc3)s2)cc1,-14%,?,-8%[57 µM],14%,-10%,-32%
COc1ccc(N2CCN(c3ccc(-c4nc(-c5ccccc5)no4)cc3[N+](=O)[O-])CC2)cc1,.,-42%[59 µM],0%,.,-39%,-21%
COCCN(C(=O)c1cccc(-n2cnnn2)c1)c1c(N)n(CC(C)C)c(=O)[nH]c1=O,3%,-7%[59 µM],23%,.,0%,-7%
CCOc1cccc(C(=O)Nc2ccc(N3CCCC3)cc2)c1,-16%,3.5µM*,-10%,9%,-32%,?
Cc1cc(=O)oc2cc(Oc3ncccc3[N+](=O)[O-])ccc12,.,-28%,20%,-5%,?,-12%[57.1 µM]
CCn1c(SCC(=O)Nc2ccc(N(C)C)cc2)nnc1-c1cccc(C)c1,-9%,7.1µM*,-22%,-5%,?,?
SMILES,L3MBTL1 block,G9a block,HP1b chromo inh,Sfp PPTase inh,BAZ2B block,JMJD2A Tudor inh
Clc1ccc(CCNC(c2cccc(Cl)c2)c2nnc(-c3ccccc3)o2)cc1 (stereo unspecified),.,76%[59 µM],86%,.,37%,41%
COC(=O)C1=C(C(=O)OC)SC(=C2C(=S)C(C)(C)N(C(=O)CC(C)C)c3ccccc32)S1,.,7.9µM*,-77%,?,4µM*,11µM*
CN(CC1CCCN(CCc2cccc(C(F)(F)F)c2)C1)C(=O)c1cc2ccccc2o1 (stereo unspecified),.,.,36%,-5%,?,26%
CCN1CCN(c2cc(C)c3cc(NC(=O)c4ccc(Br)o4)ccc3n2)CC1,-6%,?,6%,-1%,71µM*,?
CSc1ccc(/C=C(/NC(=O)c2ccccc2)C(=O)NCCN2CCOCC2)cc1,.,15%,24%,8%,-17%,0%
Clc1ccc(C(Cn2ccnc2)OCc2c(Cl)cccc2Cl)c(Cl)c1 (stereo unspecified),-14%,7.9µM*,-25%,.,32µM*,?
CCN(CC)S(=O)(=O)c1ccc(OC)c(NC(=O)OCc2ccccc2)c1,.,4%,43%,8%,-12%,2%
O=C1CC(Nc2ccc(N3CCOCC3)cc2)C(=O)N1c1cccc(C(F)(F)F)c1 (stereo unspecified),?,14µM*,-15%,?,56µM*,?
CCOC(=O)C[C@H]1c2cc(F)ccc2S(=O)(=O)N1c1cccc(OC)c1,.,.,30%,.,.,-10%
